# Source: PubChem BioAssay AID1946 (Johns Hopkins Ion Channel Center, 2009)
# Out of some 2,400 compounds screened, about 180 (7.5%) were called active. Shown is part of a subset that was picked to be rich in actives. Values without a mark were called inactive.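 How the source made its calls: active means readout below zero, meaning a drop past 3 SD under the dofetilide-free negative control mean; inactive means the rest.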
# Molecular target: Potassium voltage-gated channel subfamily KQT member 2 (Rattus norvegicus) (UniProt O88943)
# Sequence (O88943 whole entry, looked up): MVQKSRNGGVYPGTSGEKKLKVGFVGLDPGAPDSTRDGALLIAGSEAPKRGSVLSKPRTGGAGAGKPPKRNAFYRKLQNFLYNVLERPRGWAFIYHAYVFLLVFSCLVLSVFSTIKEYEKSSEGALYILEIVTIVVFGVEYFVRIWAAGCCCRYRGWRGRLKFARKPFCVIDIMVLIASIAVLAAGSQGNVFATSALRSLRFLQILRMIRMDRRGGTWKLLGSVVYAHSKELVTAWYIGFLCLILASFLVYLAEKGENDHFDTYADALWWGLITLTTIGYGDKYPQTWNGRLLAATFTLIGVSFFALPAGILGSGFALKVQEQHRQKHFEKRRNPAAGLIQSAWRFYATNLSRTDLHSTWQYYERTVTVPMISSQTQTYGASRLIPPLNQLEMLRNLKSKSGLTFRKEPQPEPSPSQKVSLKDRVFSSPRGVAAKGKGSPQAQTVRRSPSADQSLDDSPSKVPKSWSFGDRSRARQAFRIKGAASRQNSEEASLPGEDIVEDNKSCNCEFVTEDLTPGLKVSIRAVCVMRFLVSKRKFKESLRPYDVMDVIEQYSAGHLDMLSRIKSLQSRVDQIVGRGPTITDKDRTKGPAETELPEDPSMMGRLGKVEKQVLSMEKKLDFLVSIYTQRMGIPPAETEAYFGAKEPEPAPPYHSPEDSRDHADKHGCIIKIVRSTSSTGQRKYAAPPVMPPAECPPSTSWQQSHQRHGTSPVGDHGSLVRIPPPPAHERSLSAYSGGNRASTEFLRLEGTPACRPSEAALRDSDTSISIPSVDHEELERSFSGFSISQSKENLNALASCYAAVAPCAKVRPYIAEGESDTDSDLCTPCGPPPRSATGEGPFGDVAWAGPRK
# Experiment: rat KCNQ2 channel inhibition by compounds alone, confirmation, counter-screen for hERG block protector project, cell-based, CHO, FluxOR thallium flux (AID 1946)
# Details: CHO-KCNQ2 cells, FluxOR thallium flux fluorescence; at 10 µM; hits give low values; zero marks the 3-SD hit cutoff
row,Structure (SMILES),activity change vs negative control
1,O=C(NC(=S)Nc1ccccc1)c1csnn1,105%
2,C=CCn1c(SCC(N)=O)nc2scc(-c3ccc(C)o3)c2c1=O,33%
3,CCCOc1ccc(C(=O)NNC(=S)NC(=O)c2cccs2)cc1,-12.7% (active)
4,CCOC(=O)Cc1csc(NC(=S)NC(=O)C(C)(C)C)n1,28.2%
5,COc1cccc(C=NCCCN=Cc2cccc(OC)c2O)c1O,37.4%
6,CC(/C=C1\SC(=S)N(NS(=O)(=O)c2ccc(C)cc2)C1=O)=C\c1ccccc1,32.4%
7,O=C(O)Cn1cc(CN2CCOCC2)c2ccccc21,2.7%
8,CCOC(=O)c1nnn(CC(=O)Nc2ccccc2OC)c1C(=O)OCC,7.9%
9,CCc1c(C)sc(NC(=O)CN2CCN(C(=O)c3ccco3)CC2)c1C(=O)OC,44.4%
10,COc1ccc(/C=C2\SC(=N)N(c3nccs3)C2=O)cc1OC,6.8%
11,O=C(/C=C/c1ccccc1)Nc1ccc(S(=O)(=O)N2CCOCC2)cc1,2%
12,O=C(NC(=S)NCCC1=CCCCC1)c1ccco1,66.4%
13,O=c1c2c3c(sc2[nH]c(=S)n1Cc1ccco1)CCC3,56.4%
14,CC(=O)Nc1ccc(S(=O)(=O)N2CCC(C(=O)O)CC2)cc1,-3% (active)
15,Cc1ccc(C(=C2C3C=CC2C2C(=O)NC(=O)C32)c2ccc(C)cc2)cc1 (stereo not drawn),-2.6% (active)
16,NC(=O)C1CCN(C(=O)c2cc3c(s2)CCCC3)CC1,41.4%
17,Cn1nc(C(F)(F)F)c(-c2ccc(Br)cc2)c1NC(=O)c1cccnc1,-6.8% (active)
18,Cc1ccccc1Cn1nc(C)c(NC(=O)c2ccccc2)c1C,73%
19,COCCn1c(SCC(=O)Nc2cc(C)cc(C)c2)nc2ccccc2c1=O,12%
20,Cc1ccc(C(=O)NC(=S)N(C)C2CCCCC2)cc1,27.3%
21,CC(C)(C)c1ccc(C(=O)NC(=S)N2CCCCCC2)cc1,40.6%
22,COc1ccc(-c2c(C)c3ccc(OCC(C)=O)cc3oc2=O)cc1,4.2%
23,COC(=O)c1ccc(NC(=O)COC(=O)C2CC(=O)N(Cc3ccccc3)C2)cc1 (stereo not drawn),-5.2% (active)
24,N#Cc1ccc(-c2ccc(OCC(=O)Nc3cccnc3)cc2)cc1,13.9%
25,CCOC(=O)c1sc(NC(=S)NC(=O)c2ccccc2)nc1C,20.3%
26,Cc1ccc(C(C)C)c(OCc2n[nH]c(=S)o2)c1,32.2%

row,Structure (SMILES),activity change vs negative control
1,O=C(COc1ccc2ccccc2c1)NNC(=O)C(=O)Nc1ccccc1,61.8%
2,C/C(=N\NC(=O)c1cc2ccccc2cc1O)c1ccc(C)o1,53.8%
3,O=c1cc(-c2ccccc2)cc(-c2ccccc2)n1O,72.2%
4,CC(C)N(Cc1ccccc1)C(=S)NC(=O)C1(C)CC1(Cl)Cl (stereo not drawn),53.8%
5,C/C(=N\NC(=O)CSc1nc2ccccc2o1)c1ccc(O)cc1,-1.7% (active)
6,COc1ccc(NS(=O)(=O)c2ccc3ccccc3c2)c2ncccc12,2%
7,COc1cc(OC)cc(C(=O)NNC(=O)C(=O)Nc2cc(OC)c(Cl)cc2OC)c1,71%
8,CCOC(=O)N1CCC(N2C(=O)c3ccccc3C2Nc2cccnc2)CC1 (stereo not drawn),27.6%
9,O=C(CCC1CCCC1)NNC(=O)c1cccc(Cl)c1,39.5%
10,Cc1ccc(S(=O)(=O)N2CCOCC2)cc1NC(=O)COC(=O)c1cccnc1Cl,-1.4% (active)
11,Cc1ccc(-c2nc(N)s[n+]2-c2ccccc2)cc1,42.6%
12,O=c1c2cc(Cl)ccc2nc(-c2ccccc2)n1O,56.6%
13,O=C1c2ccccc2NC(c2ccc(Br)s2)N1O (stereo not drawn),92.4%
14,CSc1nc(C)c2c(n1)N(c1ccc(C(C)C)cc1)CC2,-2.7% (active)
15,Cc1nn(C(=O)CNC(=O)c2ccccc2)c(C)c1C,46.6%
16,CCOc1ccccc1NC(=S)NC(=O)c1ccco1,21.9%
17,Cc1cccc(C(=O)NC(=S)N(C)C2CCCCC2)c1,46.3%
18,O=C(Nc1nc(-c2ccccc2)c(-c2ccccc2)o1)c1ccc(F)cc1,40.3%
19,CSc1nc2sc3c(c2c(=S)[nH]1)CC(C)(C)OC3,95%
20,Cc1cccc(N2CCN(C(=O)CNC(=O)c3cccc([N+](=O)[O-])c3)CC2)c1C,1.9%
21,CN(C)CCCN=C(NO)c1ccc(Cl)cc1Cl,6.6%
22,Cn1cc(CCC(=O)N2CCCC(Nc3ccc(F)cc3)C2)cn1 (stereo not drawn),-2% (active)
23,O=C(Nc1ccc(-c2csc(Nc3cccc(C(F)(F)F)c3)n2)cc1)c1ccccc1,-0.8% (active)
24,CCC1CCc2c(sc(NC(=O)C3CC=CCC3C(=O)O)c2C#N)C1 (stereo not drawn),32.7%
25,Cc1ccc(-n2ncc3c2CCCC3NC(=O)c2csnn2)cc1C (stereo not drawn),-1.1% (active)
26,O=C(CCc1ccccc1)Nc1nccs1,4.5%

row,Structure (SMILES),activity change vs negative control
1,Cc1cc(N2C(=O)C(O)=C(C(=O)c3cccs3)C2c2ccccc2)no1 (stereo not drawn),-1.4% (active)
2,CC1CCN(S(=O)(=O)c2ccc3nc(N4CCN(c5ccccc5)CC4)ccc3c2)CC1,4.3%
3,O=C1c2ccccc2C(=O)N1c1cccnc1,6.9%
4,C/C(=N\Nc1nc2ccccc2nc1C)c1ccccc1O,35.1%
5,CCC1=NN(C(=O)c2ccc(Cl)cc2)C(O)(c2ccc(C)cc2)C1 (stereo not drawn),11.1%
6,CCn1cc(C(=O)NCCN(C)C)c(=O)c2cc(F)c(N3CCN(C)CC3)cc21,-0.9% (active)
7,C[n+]1ccccc1/C=C/c1ccc(C#N)cc1,17.3%
8,Cc1ccc(Cl)cc1NC(=O)COC(=O)c1ccccc1O,6.8%
9,Cc1cc(-c2csc3nc[nH]c(=S)c23)cc(C)c1C,55.1%
10,CN(C)CCNc1ncnc2c1sc1nc(N3CCCC3)c3c(c12)CC(C)(C)OC3,8.8%
11,CCOc1ccc(-n2cnc3sc(C)c(C)c3c2=O)cc1,3%
12,O=c1c2cc(Cl)ccc2nc(-c2ccc(Cl)c(Cl)c2)n1O,150%
13,CCC1(c2ccc(Cl)cc2)NC(=S)N(c2ccccc2)N1 (stereo not drawn),108%
14,O=C(NC(=S)Nc1ccc(C(F)(F)F)cc1)c1csnn1,110%
15,O=c1[nH]c(C(Cl)(Cl)Cl)nc2ccc3ccccc3c12,37%
16,Nc1nonc1-n1nnc(C(=O)N/N=C/c2cccc(Cl)c2Cl)c1CN1CCCC1,5.3%
17,O=C(COc1ccccc1)Nc1ccc(S(=O)(=O)Nc2ccccn2)cc1,0.2%
18,Cc1cc(C)nc(NS(=O)(=O)c2ccc(NC(=O)Cc3ccccc3)cc2)n1,12.6%
19,O=C(CSc1cn(CC(=O)N2CCCC2)c2ccccc12)NCC1CCCO1 (stereo not drawn),-4.5% (active)
20,O=C(CCN1C(=O)/C(=C\C=C\c2ccccc2)SC1=S)Nc1cccc(C(=O)O)c1,0.8%
21,O=C(CSc1nnc(NC(=O)c2ccc(S(=O)(=O)N3CCOCC3)cc2)s1)Nc1ccccc1C(F)(F)F,15.7%
22,O=C(NC(=S)Nc1cccc(C(F)(F)F)c1)c1csnn1,138%
23,O=C(COc1ccc(Cl)cc1Cl)NC(=S)N1CCCc2ccccc21,0.8%
24,O=C(NC(=S)Nc1ccccc1)c1cccs1,17.9%
25,Cc1cccc(/C=N/NC(=O)c2cc(Br)ccc2O)n1,23.8%
26,O=C(O)c1ccc(S(=O)(=O)/N=C2\C=C(Nc3ccccc3F)C(=O)c3ccccc32)cc1,31.7%

row,Structure (SMILES),activity change vs negative control
1,Fc1cccc2sc(Nc3nnc(-c4ccccc4)o3)nc12,109%
2,CCOC(=O)N/N=C/C=C/c1ccccc1[N+](=O)[O-],28.8%
3,COc1ccccc1NC(=S)NC(=O)c1ccc(-c2ccc(Cl)cc2)o1,16.7%
4,CN(C)c1oc(-c2ccccc2)nc1C#N,-1.7% (active)
5,COc1ccc(/C=C/C(=O)Nc2ccccc2C(=O)O)cc1,27.2%
6,O=C(NC(=S)Nc1ccccc1N1CCCC1)c1ccc([N+](=O)[O-])cc1,21.1%
7,C=CCn1c(=S)[nH]c2scc(-c3cccs3)c2c1=O,121%
8,Cc1ccccc1NC(=O)CN1C(=O)S/C(=C\c2ccc(-c3cccc(C(=O)O)c3C)o2)C1=O,-1% (active)
9,Cc1ccc(CNC(=O)c2ccc(CNc3c(N4CCCC4)c(=O)c3=O)cc2)cc1,-1.7% (active)
10,CCCOc1ccc(-c2c(C(=O)N/N=C/c3ccccc3OCC)nnn2-c2nonc2N)cc1,11.7%
11,O=C(NC(=S)Nc1ccccc1N1CCCCC1)c1cccs1,0% (active)
12,S=C(N/N=C/c1ccccc1Cl)Nc1cccc(Cl)c1Cl,30.4%
13,CCN(CC)c1ccc(NC(=S)NC(=O)c2ccco2)cc1,67.2%
14,O=c1c2[nH]c3ccccc3c2nc2n1CCCS2,30.9%
15,Cc1ccc(-c2n[nH]c(=S)nc2-c2ccc(C)cc2)cc1,15.9%
16,Nc1nnc(SCC(=O)OCc2ccc(F)cc2)s1,-2.1% (active)
17,CC1CCCCC1n1c(=S)[nH]c2ccccc2c1=O (stereo not drawn),28%
18,Cc1ccc(C(C#N)c2ccc3c(C(F)(F)F)cc(C(F)(F)F)nc3n2)cc1 (stereo not drawn),17.2%
19,Cc1nn(-c2ccccc2)c(Cl)c1/C=C1\SC(=S)NC1=O,81.9%
20,Cc1cc(OCc2ccc(C(=O)Nc3ccc(C(=O)O)cc3)o2)ccc1Cl,5.6%
21,CCNC(=O)C/C(C)=N/NC(=O)C(=O)Nc1ccc(CC)cc1,26.8%
22,COc1ccc(-c2cc(=O)oc3cc(OCC(C)=O)ccc23)cc1,-6.4% (active)
23,S=c1nc(C2CC2)[nH]c2ccccc12,58.2%
24,Cc1ccccc1NC1=NC(=S)N(c2ccccc2)C12CCCCC2,39.1%
25,CCOC(=O)N1CCN(c2c(-c3ccc(C)c(C)c3)c(=O)c2=O)CC1,20.5%
